Only some compounds are listed: those with a hit (about 8.7% of all), similar ones and a draw of the others.
Vaccinia mCherry: vaccinia inhibition (mCherry reporter) | Vaccinia virus mCherry reporter infection, fluorescence | Potency, µM (series often up to 36.5 µM), inactives show at the highest dose activity change, negative = inhibition, usual class: inhibitors | hit rate 0.63% among 310,000; calls by dose curve; tested in A549 cells; further: nearly all actives have a fitted effect of over 35% in size
Pf growth 96h: P. falciparum growth inhibition at 96 hour, primary screen for plastid delayed-death inhibitors; P. falciparum luciferase reporter growth, 96 h; hit rate 6.9% among 320,000; Potency, µM (series often up to 28.7 µM), for the others: top-dose activity change, negative = inhibition, usual class: inhibitors; AID 504834
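Compounds incubated with erythrocytes infected by luciferase-expressing P. falciparum (2% hematocrit, 0.05% parasitemia final) for 96 hours, 37 C in 5% CO2. Growth inhibition scored as decreased luciferase luminescence.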
Vaccinia Venus: vaccinia inhibition (Venus reporter). hit rate 0.46% among 330,000. Vaccinia virus Venus reporter expression, fluorescence. AID 720580. Potency, µM (series often up to 36.5 µM), for the others: top-dose activity change, negative = inhibition, actives largely listed as inhibitors; calls by dose curve; tested in A549 cells; further: nearly all actives have a fitted effect of over 30% in size
Pf growth 48h: inhibits P. falciparum growth in the first generation, 48 h; P. falciparum luciferase growth in erythrocytes, 48 h; Potency, µM (doses to about 28.7 µM), for inactives: top-dose activity change, negative = inhibition, most hits filed as inhibitors; hit rate 5.9% among 310,000
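In quantitative HTS format, infected erythrocytes bearing luciferase-reporter parasites were treated for a single generation at 37 C. Luminescence after adding detection reagent served as the growth measure.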
AMA1-RON2 inh: disrupts binding of P. falciparum AMA1 to RON2; AlphaScreen AMA1-biotinylated RON2 peptide binding; Potency, µM (top dose mostly 58.2 µM), for inactives: at the top dose activity change, negative = inhibition, actives largely listed as inhibitors; hit rate 0.2% among 360,000;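 further: 0% = vehicle wells and -100% = peptide control; nearly all actives have a fitted effect of over 45% in size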
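AMA1 (3D7) with his tag at 25 nM final met compounds first, then biotinylated RON2 peptide at 25 nM; detection used donor plus acceptor beads, 10 µg/mL apiece, read by AlphaScreen after 30 min at room temperature.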
Starred values were filed as active, the others as inactive; i = inactive; ? = inconclusive; . = no result given; [ ] = remark or other dose. Unless noted, the call rests on the fitted dose curve; in most records, active means well fitted curve in the direction sought with a large enough effect; inconclusive means small, poorly fitted or top-dose-only effect, or another doubt; inactive means no such curve, though single readings can be large; an effect the other way counts as inactive or inconclusive. Unless noted, on the % scale 0 is the no-effect control and ±100 the full control effect; potency means the concentration at half of the fitted maximal effect.

SMILES	Vaccinia mCherry	Pf growth 96h	Vaccinia Venus	Pf growth 48h	AMA1-RON2 inh
O=[N+]([O-])c1ccc(NS(=O)(=O)c2cccc3cccnc23)cc1	.	11.7µM*	.	0.6%	42.4%
COC(=O)[C@@]12CCCCN1[C@H](c1ccc(-c3ccc(F)cc3)cc1)[C@H]1C(=O)N(C)C(=O)[C@H]12	-13.1%	.	-28.5%	.	-4.4%
CCOC(=O)/C(=C/C=C1\Sc2cc(OCC)c(OCC)cc2N1CC)C(C)=O	-9.9%	-2.3%	198.1%	7.38µM*	-2.4%
CC(=O)N1CCC(=NNc2ncc(C(F)(F)F)cc2Cl)CC1	i	51.1%	-12.5%	0.0%	59.6%
C[C@@H]1COc2c(N3CCN(C)CC3)c(F)cc3c(=O)c(C(=O)O)cn1c23	.	?	.	-3.3%	.
COc1cc(NC(=O)c2cc(-c3ccccc3)nc3c2cnn3C(C)C)cc(OC)c1OC	.	.	.	.	-1.5%
COC(=O)C1=C(C(=O)OC)C2c3ccccc3C1c1ccccc12	-23.5%	.	-5.8%	.	-20.4%
N#Cc1c2c(c(Cl)n3c1nc1ccccc13)CCCC2	-27.3%	.	?	.	.
COc1cc2c(cc1OC)N1C(=O)CC(OCC(=O)O)C3C4CC5(CCN5C(=O)C4=O)C2C31 (stereo not drawn)	-4.2%	16.8%	-2.8%	11.7µM*	-7.5%
COc1ccccc1N(C)S(=O)(=O)c1ccc(C(=O)NCC2CCCCC2)cc1	.	?	.	13.1µM*	1.3%
CCOc1ccc(NC(=O)Cc2c(O)c3ccccc3[nH]c2=O)cc1	-25.8%	91.0%	-16.3%	2.94µM*	-11.5%
COc1ccc(C(C#N)=C2C=C(Cl)C(=NO)C=C2Cl)cc1	?	.	?	.	22.4µM*
CCc1ccc(OCCCSc2nc(-c3ccc(C(C)(C)C)cc3)nc3cc(=O)[nH]n23)cc1	-6.0%	.	-17.5%	.	.
Cc1cccc(C(=O)N2CCOc3ccc(CN(C)Cc4cc(C5CC5)n[nH]4)cc3C2)n1	-5.8%	.	-9.2%	.	.
COc1cc2c(cc1OC)C(C(=O)NCCC(C)C)C1CCCCN1C2=O (stereo not drawn)	-5.1%	?	-6.7%	8.5%	1.2%
COc1ccccc1N(C)S(=O)(=O)c1ccc(C(=O)N(C)Cc2ccc(OC(F)F)cc2)cc1	-13.9%	?	?	11.7µM*	-13.0%
CCC(=O)OC1C(N(C)C)CC(C)O[C@H]1O[C@H]1[C@H](C)[C@@H](O[C@H]2CC(OC)[C@@H](O)C(C)O2)[C@H](C)C(=O)O[C@@H](CC)[C@](C)(O)[C@@H](O)[C@H](C)C(=O)[C@@H](C)C[C@]1(C)O (stereo partly drawn)	.	7.57µM*	.	-16.5%	.
CC(C)n1ncc2c(C(=O)Nc3ccc(S(C)(=O)=O)cc3)cc(C3CC3)nc21	.	?	.	?	-3.1%
O=C1NN(c2ccc(F)cc2)C(=O)/C1=C\C=C\c1ccco1	-9.9%	1.65µM*	-9.9%	-1.3%	-8.4%[11.6 µM]
O=C(Nc1sc2c(c1C(=O)NCc1cccnc1)CCCC2)c1cc(=O)c2ccccc2o1	-12.7%	.	-16.3%	.	.
CN(C)c1ccc2c(c1)OC(N)=C(C#N)C2c1cccc(F)c1 (stereo not drawn)	.	?	.	13.1µM*	-3.4%
CC(C)(C)c1csc(Sc2ccc([N+](=O)[O-])cn2)n1	-26.1%	?	-9.5%	13.1µM*	-18.7%
COc1ccc(-c2nc3ccccc3s2)cc1NC(=O)COc1cccc(C)c1	-9.5%[7.34 µM]	.	-13.2%[7.34 µM]	.	.
COc1cccc(CN2CCC3(CCC(CNC(=O)c4ccccc4)O3)CC2)c1 (stereo not drawn)	-9.2%	.	-9.4%	.	.
COc1cc2c(C(=O)N3CCN(C)CC3)c(C)n(C)c2cc1Br	.	i	-18.8%	97.5%	-0.4%
SMILES	Vaccinia mCherry	Pf growth 96h	Vaccinia Venus	Pf growth 48h	AMA1-RON2 inh
Nc1ccccc1N=Nc1ccccc1N	-23.4%	414.6%	-26.9%	292.6%	31.6µM*
COc1cccc(NCc2nnc(SC(C(=O)N(C)C)c3ccccc3)n2C2CCCCC2)c1 (stereo not drawn)	2.9%	.	-11.2%	.	.
CCCCNc1nc(Oc2ccc(OCCC)nn2)nc(N(C)C)n1	-15.2%	.	-7.2%	.	.
Cc1cn([C@H]2C[C@H](O)[C@@H](CO)O2)c(=O)[nH]c1=O	.	5.6%	.	-0.7%	.
CC(=O)Oc1cc(C)c(OC(C)=O)c2ccccc12	.	4.78µM*	.	6.75µM*	.
CC1=NN(C(=O)c2ccc(Br)cc2)C(O)(C(F)(F)OC(F)(F)F)C1 (stereo not drawn)	?	?	?	4.65µM*	85.8%
COc1ccc(OC)c(COC(=O)c2cc([N+](=O)[O-])ccc2N2CCOCC2)c1	.	2.94µM*	.	4.65µM*	7.7%
COc1ccccc1N1CCN(C(=O)c2cnn(-c3ccc(C)c(C)c3)c2C2CCN(C(=O)OC(C)(C)C)CC2)CC1	-23.7%	.	-19.3%	.	.
Cc1cccc(Nc2nnc(SCC(=O)N(C)C3CCS(=O)(=O)C3)s2)c1C (stereo not drawn)	-18.1%	2.94µM*	-17.0%	?	-5.6%
c1coc(CNc2nc(N3CCCCC3)nc3ccccc23)c1	-29.4%	.	?	6.57µM*	-4.7%
Cc1cc(-c2ccnc(-n3ncc(C(=O)N(C)Cc4nccs4)c3C)n2)c(C)s1	-22.4%	.	-12.5%	.	.
Cc1ccc(Cn2ccsc2=NC(=O)CCl)cc1	.	?	.	?	1.2%
C=CCc1ccccc1OCC(O)CN1CCN(c2ccc(OC)cc2)CC1 (stereo not drawn)	.	6.57µM*	.	1.5%	?
O=C(O)C1C(c2ccccc2)C(C(=O)OCc2ccco2)C1c1ccccc1 (stereo not drawn)	.	-6.8%	.	-7.0%	-3.4%
O=C(CSc1ccccc1Cl)c1ccco1	.	37.0%	-7.4%	52.2%	0.0%
Cc1ccc(NC(=O)CN(C)C(=O)COC(=O)c2ccc(NC(=O)CC#N)cc2)cc1	-21.4%	.	-8.4%	.	0.5%
CC(NC(=O)CSc1nnc(-c2cc3cc(Cl)ccc3o2)n1C)c1ccccc1 (stereo not drawn)	?	4.65µM*	-18.1%	?	-6.7%
CCCS(=O)(=O)N1CCC(C(=O)N2CCOCC2)CC1	.	?	16.2%	7.4%	-5.8%
COc1cnc(-c2ccccn2)nc1Oc1cccc(C(F)(F)F)c1	.	1.65µM*	.	2.33µM*	.
CN1CCC(=C2c3ccccc3CC(=O)c3sccc32)CC1	-19.7%	10.4µM*	-10.8%	14.7µM*	-3.1%
CC1CCN(CCCNC(=O)c2ccc3c(=O)n(Cc4ccc(Cl)cc4)c(=S)[nH]c3c2)CC1	i	32.7%[5.75 µM]	-4.6%	13.1µM*	44.3%
Cc1cccc2[nH]c(-c3ccc(NC(=O)c4ccco4)cc3)nc12	?	0.415µM*	?	-45.4%	-1.6%
CC(C)(C)OC(=O)N1CCC(c2c(C(=O)NCc3ccco3)cnn2-c2ccccc2)CC1	-5.4%	.	-12.3%	.	.
Cc1ccc(S(=O)(=O)n2ccc3c(OCCOCCNCc4ccc(F)cc4)cccc32)cc1	?	10.4µM*	?	9.28µM*	-12.2%
Cc1nc2c(cnn2-c2ccccc2Cl)c(=O)n1-c1ccc(C(C)C)cc1	-16.2%	2.62µM*	0.4%	.	0.9%
